Hits are enriched below; roughly 12% of the tested compounds scored in any of these assays.
AmpC inh no detg: AmpC beta-lactamase inhibition without detergent; AID 485341; hit rate 0.52% among 330,000; P00811; AmpC nitrocefin hydrolysis, absorbance 480 nm, 0.0001% Triton; Potency, µM (titrated, usually from 57.1 µM), for the others: top-dose activity change, negative = inhibition, most hits filed as inhibitors;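 note: plate controls were no compound for no effect and no enzyme for full effect; nearly all actives have a fitted effect of over 20% in size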
Target sequence (P00811 whole entry, looked up): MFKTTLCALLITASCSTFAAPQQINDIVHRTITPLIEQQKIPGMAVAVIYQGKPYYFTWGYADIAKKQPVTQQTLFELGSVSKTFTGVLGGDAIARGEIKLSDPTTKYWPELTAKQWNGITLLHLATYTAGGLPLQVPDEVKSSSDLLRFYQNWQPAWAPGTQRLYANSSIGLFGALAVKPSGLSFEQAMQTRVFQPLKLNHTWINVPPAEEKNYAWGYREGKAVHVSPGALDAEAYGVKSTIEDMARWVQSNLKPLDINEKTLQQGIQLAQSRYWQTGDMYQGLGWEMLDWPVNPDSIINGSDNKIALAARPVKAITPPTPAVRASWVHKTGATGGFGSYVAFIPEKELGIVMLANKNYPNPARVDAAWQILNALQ
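AmpC (5.3 nM in the dispensed reagent) in 20 mM phosphate pH 7.0 with 0.01% (detergent screen) or 0.0001% Triton X-100 was preincubated with compounds for 15 min at room temperature. Nitrocefin was then added from an 800 uM solution, and hydrolysis was followed at 480 nm.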
Pf growth 48h: inhibits P. falciparum growth in the first generation, 48 h | P. falciparum luciferase growth in erythrocytes, 48 h | Potency, µM (top dose mostly 28.7 µM), without a hit: at the top dose activity change, negative = inhibition, hits mostly inhibitors | hit rate 5.9% among 310,000; note: % is set by controls: 0 for no effect and ±100 for the full control effect
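Luminescence readout; reporter = integrated firefly luciferase in P. falciparum. RBC culture at 2% hematocrit, 0.1% parasitemia final, 37 C/5% CO2; decreased signal taken as growth inhibition.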
AmpC inh detg: AmpC beta-lactamase inhibition with detergent present; AmpC hydrolysis of nitrocefin, absorbance 480 nm, 0.01% Triton; Potency, µM (series often up to 114 µM), for the others: at the highest dose activity change, negative = inhibition, actives largely listed as inhibitors; hit rate 0.041% among 370,000;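 note: 0% = no-compound wells and -100% = no-enzyme wells; nearly all actives have a fitted effect of over 25% in size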
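20 mM phosphate pH 7.0 + 0.01% (detergent screen) or 0.0001% Triton X-100; 5.3 nM AmpC reagent; cpd preinc 15 min RT; nitrocefin (800 uM stock) to start; A480 q20 s × 4 min; Activity was normalised to no-enzyme and no-compound control wells.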
SARS PLpro yeast: blocks SARS-CoV papain-like protease in a yeast assay. S. cerevisiae expressing SARS-CoV PLpro, growth rescue. Potency, µM (doses to about 32.9 µM), for inactives: top-dose activity, positive = growth rescue, most hits filed as activators. hit rate 0.19% among 330,000; calls by dose curve; note: 0% is about no effect; nearly all actives have a fitted effect of over 55% in size
Pf growth 96h: inhibits malaria parasite growth, 96 h | hit rate 6.9% among 320,000 | P. falciparum luciferase reporter growth, 96 h | Potency, µM (titrated, usually from 28.7 µM), for inactives: at the highest dose activity change, negative = inhibition, most hits filed as inhibitors | AID 504834; note: % is set by controls: 0 for no effect and ±100 for the full control effect
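Infected RBCs, 2% Hct / 0.05% parasitemia final; luciferase-reporter P. falciparum; cpd 96 h, 37 C, 5% CO2; luciferase detection reagent; luminescence.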
Sm TGR block: blocks Schistosoma mansoni thioredoxin glutathione reductase. Q962Y6. purified TGR, DTNB reduction, TNB absorbance 405 nm. Potency, µM (top dose mostly 114 µM), for the others: at the top dose activity change, negative = inhibition, hits mostly inhibitors. hit rate 3% among 360,000; note: % is set by controls: 0 for no effect and ±100 for the full control effect; nearly all actives have a fitted effect of over 60% in size
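Kinetic colorimetric format: TGR-catalysed, NADPH-driven DTNB reduction monitored via TNB absorbance. Enzyme dispensed at 20 nM; compound exposure 15 min at room temperature before reaction start.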
* hit, by the source's call; ? = inconclusive; . = not tested or not shown. Unless noted, calls come from the whole dose curve; as a rule, active = well fitted curve in the direction sought with a large enough effect; inconclusive = small, poorly fitted or top-dose-only effect, or another doubt; inactive = no such curve, though single readings can be large; an effect the other way counts as inactive or inconclusive. Potency is the fitted concentration of half-maximal effect.

SMILES | AmpC inh no detg | Pf growth 48h | AmpC inh detg | SARS PLpro yeast | Pf growth 96h | Sm TGR block
Cc1nn(-c2cc(N3CCCC3)ccc2[N+](=O)[O-])c(=O)c2ccccc12 | -9.1% | . | 1.8% | 5.8% | ? | 0.7%
Cc1ccc(CCNC(=O)C2CCC(CNc3c(N4CCCC4)c(=O)c3=O)CC2)cc1 (centres undefined) | -18.1% | . | 1.3% | -2.3% | ? | ?
NNC(=O)c1oc2nc(-c3ccc(Cl)cc3)cc(-c3ccccc3)c2c1N | 45.4% | 4.15µM* | -10.6% | -2.5% | 2.62µM* | 0.7%
COCCNC(=O)C(OC(=O)C1=Cc2ccccc2OC1)C(C)C (centres undefined) | 25.3% | 20.0% | 1.1% | -1.0% | ? | 13.3%
Cc1cccc(C)c1NC(=O)CNC(=O)c1ccc(COc2ccccc2)cc1 | -21.2% | 0.4% | 3.1% | -4.2% | 8.1% | 4.3%
CCOc1ccccc1NC(=O)C1C2C=CC(O2)C1C(=O)O (centres undefined) | -28.8% | 7.2% | ? | -7.3% | 41.7% | 20µM*
C/C=C(/C)C(=O)OC1c2c(ccc3ccc(=O)oc23)OC(C)(C)C1OC(=O)/C(C)=C\C (centres undefined) | 42.5% | ? | 14.4% | 0.7% | 1.47µM* | -26.7%
CCC1CCCCN1C(=O)CCNS(=O)(=O)c1ccc2c(c1)oc(=O)n2C (centres undefined) | -1.1% | ? | 3.9% | -1.9% | 2.33µM* | -0.4%
CCOC(=O)Cn1c(=O)oc2cc(S(=O)(=O)Nc3cc(OCC)ccc3OCC)ccc21 | 34.5% | ? | 1.8% | -4.2% | 1.47µM* | 1.1%
CC(Cl)C(=O)NNc1cccc(Cl)n1 (centres undefined) | -6.1% | 31.3% | 1.1% | 2.1% | -8.5% | 12.6µM*
Cc1cc(C(=O)NNC(=O)Cc2ccc(Cl)c(Cl)c2)c(C)o1 | -13.9% | ? | -19.8% | -3.0% | ? | -11.2%
Cc1ccc(-c2nn(-c3cc(Cl)ccc3[N+](=O)[O-])c(=O)c3ccccc23)cc1 | -12.5% | ? | -2.4% | 1.4% | 11.7µM* | 3.3%
Cc1ccc(C)c(NC(=S)Nc2ncccc2C)c1 | -8.0% | 39.6% | 3.9% | -1.2% | ? | -22.5%
COc1ccc(NC(=O)C2C3C=CC(C3)C2C(=O)NCc2ccco2)c(OC)c1 (centres undefined) | -11.7% | 30.4% | 1.6% | 18.8% | ? | -21.9%
COc1ccc(OC)c(NC(=O)COC(=O)CN2C(=O)NC3(CCCC3)C2=O)c1 | -19.8% | 16.2% | 3.4% | -3.7% | -7.9% | -1.2%
O=C(O)CC1Oc2ccc(Cl)cc2NC1=O (centres undefined) | 11.2µM* | 10.8% | ? | 0.3% | 5.22µM* | -0.6%
CCOc1ccc2oc(=O)cc(CN3CCN(c4ccc(Cl)cc4)CC3)c2c1 | . | . | 22.4% | . | . | 0.3%
O=C(O)C1C2C=CC(O2)C1C(=O)Nc1cccc(C(F)(F)F)c1 (centres undefined) | -9.5% | -10.4% | ? | -12.8% | 10.4µM* | 100µM*
Cc1ccccc1NC(=O)C1CCCN(S(=O)(=O)c2cccc3cccnc23)C1 (centres undefined) | 5.01µM* | 6.6% | ? | 2.9% | 25.6% | 2.1%
C#CCOCCOCCOCCNc1nc(N2CCN(C(=O)Cn3cc(CC(C)O)nn3)CC2)nc(N2CCN(C(=O)Cn3cc(CC(C)O)nn3)CC2)n1 (centres undefined) | 12.8% | 22.8% | ? | 4.5% | -0.5% | -7.6%
COc1ccc(CN2CCN(C3CCSCC3)CC2CCO)c(C)c1C (centres undefined) | 25.0% | 20.2% | 11.1% | 1.5% | -13.8% | 35.5µM*
CCCc1nc2ccc(NC(C)=O)cc2c(=O)n1Cc1ccccc1Cl | 207.9% | ? | 6.6% | -4.5% | -19.6% | -1.2%
COc1ccc(NC(=O)CC2Oc3ccc(C)cc3NC2=O)cc1 (centres undefined) | -15.8% | . | -13.1% | -1.6% | ? | -3.8%
Cc1ccc(CCN2CC(C(=O)NCc3ccco3)CC2=O)cc1 (centres undefined) | 32.6% | 7.8% | -3.6% | 3.1% | 16.5% | 44.7µM*
O=C(NC1CC(=O)N(c2ccccc2)C1)c1ccc(S(=O)(=O)N2CCCCC2)cc1 (centres undefined) | . | . | -1.4% | . | . | 4.4%

Assay outcomes: PubChem, National Center for Advancing Translational Sciences (NCATS)
